Screening results: PubChem BioAssay, The Scripps Research Institute Molecular Screening Center
In the library only some 3.4% were active in any assay of this set; here they are far more common.
TEAD-YAP block: TEAD-YAP interaction inhibition, primary screen, TEAD-YAP interaction inhibitor project, luminescence, HEK-TIYL cells | 1.4% of 640,000 active | TEAD-Gal4/YAP UAS-luciferase luminescence | AID 1259422, 2018 | inhibition, % at 9.12 µM; in the data active = inhibition above about 32%;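 also: 0% = median of test compound wells and 100% = reference inhibitor wells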
GPR151 activ: activators of human GPR151, primary screen, cell-based, PathHunter beta-arrestin, luminescence | 1% of 650,000 active | AID 1508602, 2020 | PathHunter beta-arrestin GPR151 cells | G-protein coupled receptor 151 (Homo sapiens), Q8TDV0 | activation, % at 11.2 µM; in the data active = activation above about 4.9%;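 also: 0% = median of compound wells and 100% = cells with positive control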
Target sequence (Q8TDV0 whole entry, looked up): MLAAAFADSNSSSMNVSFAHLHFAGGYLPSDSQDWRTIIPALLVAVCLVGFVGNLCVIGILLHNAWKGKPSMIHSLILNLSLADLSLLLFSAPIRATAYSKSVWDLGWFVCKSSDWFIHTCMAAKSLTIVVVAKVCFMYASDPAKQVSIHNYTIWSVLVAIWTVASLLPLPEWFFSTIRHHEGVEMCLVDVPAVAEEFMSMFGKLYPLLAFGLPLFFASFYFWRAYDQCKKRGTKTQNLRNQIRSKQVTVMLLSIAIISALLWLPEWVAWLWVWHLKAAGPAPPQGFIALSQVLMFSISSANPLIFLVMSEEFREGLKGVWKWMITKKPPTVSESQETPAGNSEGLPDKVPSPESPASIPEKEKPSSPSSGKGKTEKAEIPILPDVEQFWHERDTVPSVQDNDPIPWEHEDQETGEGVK
FBW7 activator: FBW7 E3 ligase activators, primary screen, biochemical, AlphaScreen, human; F-box/WD repeat-containing protein 7 (Homo sapiens), Q969H0; AlphaScreen FBW7–phospho-cyclin E peptide binding, activator screen; normalized activity (activation), % at 26.1 µM; 0.13% of 650,000 active; AID 1259310, 2017; in the data active = normalized activity above about 1.9%;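 also: purified mutant Fbw7 with reduced substrate affinity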
MITF primary: MITF inhibitors, primary screen, biochemical, AlphaScreen, human. AID 1259374, 2018. inhibition, % at 2.6 µM. AlphaScreen MITF homodimerization, bead proximity signal. 0.91% of 650,000 active. Microphthalmia-associated transcription factor (Homo sapiens), O75030; in the data active = inhibition above about 50%;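 also: 0% = vehicle wells with protein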
An asterisk follows results filed as active.

SMILES	TEAD-YAP block	GPR151 activ	FBW7 activator	MITF primary
COc1ccc(OC)c(C(=O)COc2ccccc2C#N)c1	41*	0	0	19
COc1ccc(CNc2nc(Nc3ccc(N4CCOCC4)cc3)nc3nc[nH]c23)cc1	-16	1	0	1
CC(C)n1cnc2c(NCc3nc4ccccc4[nH]3)nc(Nc3nc4ccccc4n3C)nc21	0	0	0	5
Cc1nc2ccc(NS(=O)(=O)c3ccc(C(C)C)cc3)cc2s1	32*	2	0	6
COC(=O)c1ccc(/C=C/C(=O)c2ccc(OC)c(OC)c2)cc1	-8	0	0	-2
O=C(Cn1nc(-c2ccc(F)cc2)ccc1=O)NCCN1CCCC1	-2	-1	0	16
COc1ccc(Cl)cc1NC1=C(Cl)C(=O)N(c2ccc(C)cc2)C1=O	45*	1	0	-5
O=C(CN1C=C(c2ccc3ccccc3n2)C(C[N+](=O)[O-])c2ccccc21)c1ccccc1 (stereo not drawn)	-58	-2	0	9
CCOC(=O)C1CCCN(c2c(NCCCN3CCN(C)CC3)c(=O)c2=O)C1 (stereo not drawn)	5	0	0	-3
CC(C)NS(=O)(=O)c1ccc(Cc2ccc(S(=O)(=O)NC(C)C)cc2)cc1	35*	1	0	5
CN1C(=O)C(=C/C=C/c2ccco2)C(=O)N(C)C1=S	2	-1	0	77*
CN(Cc1ccccc1)S(=O)(=O)c1cccc2nonc12	12	-1	0	4
O=C(Nc1nnc(C23CC4CC(CC(C4)C2)C3)s1)c1ccco1	-16	-1	1.9*	11
O=C1CCCN1CCn1cnc2c(Nc3ccc4c(c3)OCO4)nc(N3CCC(N4CCOCC4)CC3)nc21	-5	-2	0	-3
O=C(Cc1ccccc1)NCc1n[nH]c(=S)n1-c1ccc(F)cc1	1	0	1	5
CC(C)CC1=NN(C(=O)c2ccc(O)cc2)C(O)(C(F)(F)F)C1 (stereo not drawn)	2	4	0	2
CCOC(=O)c1c(C)[nH]c(C(=O)CSc2nnnn2-c2ccc(Cl)cc2)c1C	-4	-2	0	-2
CN(C)CCNCCOCCOc1ccccc1-c1ccccc1	5	-1	0	0
CCn1c2c(c(=O)[nH]c1=O)C(c1ccc(F)cc1)C1=C(CC(C)(C)CC1=O)N2 (stereo not drawn)	-3	0	0	1
CCOC(=O)c1ccc(NC(=O)c2ccc3c(c2)OCCO3)cc1	35*	0	0	6
CC1(CC(=O)N/N=C/c2cccc(Br)c2)OCCO1	-10	-1	0	2
O=C1N[C@@H](COCc2ccccc2)C(=O)N2CCN(C(=O)Oc3ccc(Cl)cc3)C[C@H]12	2	2	0	-7
O=C(NCCS(=O)(=O)N1CCc2ccccc2C1)C(c1ccccc1)c1ccccc1	11	-2	0	9
CC1(Cc2ccc3c(c2)OCO3)C(=O)Nc2ccc(-c3cccnc3)cc21 (stereo not drawn)	42*	1	0	11
CC(=O)N(C1=C(N2CCOCC2)C(=O)c2ccccc2C1=O)c1ccccc1	64*	-3	0	12
SMILES	TEAD-YAP block	GPR151 activ	FBW7 activator	MITF primary
COc1ccccc1OCc1nc2ccc(-c3cn[nH]c3C)cc2c(=O)[nH]1	38*	-1	0	10
COc1cc2c(cc1OC)CN(Cc1cc(OC)c3c(c1)OCO3)CC2	2	0	0	24
CC1(C)CC(=O)N(CC(=O)N2CCCCCC2)c2ccccc2S1	-4	4	0	5
Cc1cnc(NC(=O)c2ccc(Cn3ccnc3)cc2)s1	61*	-1	0	0
Cc1ccc(-c2cnn3c(N4CCN(C)CC4)ccnc23)cc1	-52	0	0	-12
Cn1cccc1CN1CCN(C(=O)c2ccc([N+](=O)[O-])cc2)CC1	6	1	0	40
O=[N+]([O-])c1ccccc1N/N=C/Cc1ccccc1	-38	-2	0	16
Cc1ccc(-c2csc(/C(C#N)=C\Nc3ccc(S(N)(=O)=O)cc3)n2)cc1	9	2	2.7*	6
CCS(=O)(=O)Nc1cccc([N+](=O)[O-])c1	5	0	0	3
CC(C)[C@@H](CO)Nc1ccc2ncc(-c3cccc(O)c3)n2n1	39*	-1	0	18
COc1ccccc1/C=C/CN1CCNC(=O)C1CC(=O)NC1CCC1 (stereo not drawn)	7	0	0	-6
CCOc1ccc(N(CC(=O)Nc2ccc(OC)c(OC)c2)S(=O)(=O)c2ccc(Cl)cc2)cc1	0	0	0	26
CCCN(CCC)C1=CC(=[N+]2CCCC2)CC(C)(C)C1	69*	1	0	-10
OC[C@H]1O[C@@H](Oc2cc(O)cc(/C=C/c3ccc(O)cc3)c2)[C@H](O)[C@@H](O)[C@@H]1O	12	2	0	5
COc1cccc(/C=N/Nc2ncnc(N)c2[N+](=O)[O-])c1OC	46*	-6	0	18
CC(C)CC(c1nnnn1Cc1ccc(F)cc1)N1CCN(C)CC1 (stereo not drawn)	3	2	0	8
CCOc1ccccc1N1CCN(Cc2cccc(OC)c2OC)CC1	8	1	0	23
CN1CCN(Cc2c(O)ccc3c(=O)c(Oc4ccc(C(C)(C)C)cc4)c(C(F)(F)F)oc23)CC1	34*	-1	1	3
O=C(Nc1ccc(N2CCCCC2)cc1)c1ccc(Br)o1	49*	-8	0	25
CCCCN(CC)S(=O)(=O)c1ccccc1[N+](=O)[O-]	47*	1	0	8
Cc1ccn2cc(-c3ccccc3)nc2c1	77*	-8	1	0
COc1cccc2c1C(=O)c1c(O)c3c(c(O)c1C2=O)C[C@@](O)(C(C)=O)C[C@@H]3O[C@H]1C[C@H](N)[C@H](O)[C@H](C)O1	93*	-1	0	23
Cc1ccc(OC(C)C(=O)Nc2sc3c(c2C(N)=O)CCCC3)cc1 (stereo not drawn)	-2	1	0	0
COc1ccc(CNS(=O)(=O)c2ccc(OC)c3ccccc23)cc1	34*	4	0	-5
COc1ccccc1-n1c(SCC(=O)Nc2nc(C)cs2)nnc1-c1cccnc1	53*	-1	0	11
SMILES	TEAD-YAP block	GPR151 activ	FBW7 activator	MITF primary
CC(=O)Nc1ccc(Nc2ccnc(Nc3ccc4ncccc4c3)n2)cc1	37*	-1	0	5
Cc1nnc2ccc(N/N=C/c3cccnc3)nn12	10	1	0	6
Cc1ccc(NC(=O)CSc2nnc(NC(=O)c3ccccc3[N+](=O)[O-])s2)cc1	-32	-4	0	-17
Cc1csc(NC(=O)c2cc([N+](=O)[O-])ccc2Sc2nnnn2C)n1	39*	2	0	2
CCCCSc1nnc(-c2ccc3c(c2)OCO3)n1C	-71	0	2.1*	13
CCOC(=O)c1cnc2c(OC)cccc2c1Nc1ccc(OC)c(OC)c1	45*	0	0	17
